# Experimental data: PubChem BioAssay
# Target: Torsin-1A (Homo sapiens) (UniProt O14656)
# Assay: torsin A mutant lysate binding on microarrays – cell lysate, small-molecule microarray, COS7 lysate, 635/667 nm fluorescence, primary screen (AID 1150);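 note: score pools 667 nm emission and signal to noise measuring lysate protein binding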
# Settings: COS7 hTOR1A mutant lysate, 635 nm fluorescence, higher = more signal
# Chain of Torsin-1A (Homo sapiens) (O14656 whole entry, looked up): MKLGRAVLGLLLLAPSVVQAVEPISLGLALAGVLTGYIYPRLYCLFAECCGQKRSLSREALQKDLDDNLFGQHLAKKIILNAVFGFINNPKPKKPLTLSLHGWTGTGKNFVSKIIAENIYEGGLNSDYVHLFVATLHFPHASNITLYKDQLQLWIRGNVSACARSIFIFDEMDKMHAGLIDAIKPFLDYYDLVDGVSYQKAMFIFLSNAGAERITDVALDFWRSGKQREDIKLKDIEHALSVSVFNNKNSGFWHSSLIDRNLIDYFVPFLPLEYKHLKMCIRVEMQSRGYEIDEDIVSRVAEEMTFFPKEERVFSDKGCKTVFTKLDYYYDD
row,Compound,composite z-score
1,C=CCNC(=O)[C@@H]1[C@H]2C(=O)O[C@H](c3ccccc3)[C@H](c3ccccc3)N2[C@H](c2ccc(OCCO)cc2)[C@@]12C(=O)N(C(=O)OCCOC)c1ccc(C#CCNC(N)=O)cc12,0.733
2,O=C1NC(=O)C2C1C=CC(C(O)c1ccc(I)cc1)N2Nc1ccccn1 (stereo not drawn),0.239
3,COc1cc2c(cc1OC)CN(C(=O)[C@H]1[C@@H]3C(=O)O[C@@H](c4ccccc4)[C@@H](c4ccccc4)N3[C@@H](c3ccccc3OCCO)[C@]13C(=O)Nc1ccc(C#CCCO)cc13)CC2,0.142
4,C=CCC(OC(C)=O)[C@@H]1[C@@H](N(Cc2ccc(-c3cccc(C(F)(F)F)c3)o2)C(=O)c2cccc3ccccc23)c2cc(OCCCO)ccc2N1C(=O)Cc1ccc2ccccc2c1 (stereo partly drawn),-0.361
5,C=CCN1C(=O)[C@]2(O[C@H](CCO)[C@@H]([Si](C)(C)c3ccc(OC)cc3)[C@@H]2C)c2cc(N(C=O)c3ccccc3)ccc21,0.0507
6,COC(=O)c1c2oc(c1C(=O)OC)C(=O)NC1(CCCCC1)c1cn(nn1)C[C@H](Cc1ccccc1)NC(=O)N[C@H](CO)CC2,0.113
7,CCN(CC)c1ccc(N2CC=CC34O[C@@H]5C=CCOC(=O)[C@@H]5[C@H]3C(=O)N(CCCCCCO)[C@@H]4C2=O)cc1 (stereo partly drawn),0.339

# Test system: Sonic hedgehog protein (Shh)
# Assay: Sonic hedgehog microarray binding compounds – biochemical, small-molecule microarray, 635/667 nm fluorescence, primary screen (AID 1151);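 note: Shh protein binding to compounds spotted on small-molecule microarray slides; score combines spot fluorescence intensity with signal-to-noise across triplicate slides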
# Settings: 635 nm fluorescence, higher = more signal
row,Compound,composite z-score
1,COC(=O)[C@@]1(Cc2ccc(OC)cc2)[C@H]2c3cc(C(=O)N4CCCC4)n(CCc4ccc(O)c(O)c4)c3C[C@H]2CN1C(=O)c1ccccc1,-0.349
2,CC(CO)N1C(=O)[C@@H]2C3C(=O)OCCC/C=C\[C@H]3OC23C=CCN(CCN2CCOCC2)C(=O)[C@@H]13 (stereo partly drawn),1.21
3,CC1CC/C=C\[C@H]2OC34C=CCN(Cn5nnc6ccccc65)C(=O)[C@H]3N(CCCCCO)C(=O)[C@@H]4C2C(=O)O1 (stereo partly drawn),-0.124
4,COC(=O)C(CC#Cc1ccc2c(c1)[C@]1(C(=O)N2)[C@H](c2ccccc2OCCO)N2[C@H](c3ccccc3)[C@H](c3ccccc3)OC(=O)[C@H]2[C@@H]1C(N)=O)C(=O)OC,0.111
5,COC(=O)[C@@]1(Cc2ccc(OC)cc2)[C@H]2c3cc(C(=O)N4CCCC4)n(CCSCCO)c3C[C@H]2CN1C(=O)c1ccccc1,-0.623
6,C=CC[C@@]1(C(=O)N2CCCCC2)N=C(c2ccc(OCCCO)cc2)O[C@@H]1c1ccccc1CN=[N+]=[N-],0.466
7,CCOC(=O)C1=C[C@@H](C(C)C)N(S(=O)(=O)c2ccc(C)cc2)[C@H]1c1ccccc1F,0.394
8,NC(=O)[C@@]1(Cc2ccccc2)N=C(c2ccc(OCCCO)cc2)O[C@H]1c1ccccc1,-0.558
9,COc1cc2c(cc1O)C(c1cccs1)N(Cc1ccc([N+](=O)[O-])o1)CC2 (stereo not drawn),-0.951
10,COCCCNC(=O)[C@@]1(Sc2ccc(C)cc2)CC(=O)N(Cc2ccccc2Cl)[C@@H]1c1ccc(CO)cc1,2.02
11,O=C1N(CCS(=O)(=O)c2ccccc2)c2ccccc2[C@@H]2OC(c3ccc(OCCCO)cc3)=N[C@]12Cc1ccccc1,1.95
12,[N-]=[N+]=Nc1ccccc1C[C@]1(C(=O)N2CCCCC2)COC(c2ccc(OCCCO)cc2)=N1,-0.385
13,COc1ccc(CCNC(=O)[C@@]2(c3ccc([N+](=O)[O-])cc3)CC(=O)N(CC34CC5CC(CC(C5)C3)C4)[C@@H]2c2ccc(CO)cc2I)cc1,1.75
14,NCCCCCNC(=O)[C@H]1C[C@H]2C(=O)N3CCC[C@H]3C(=O)N2[C@H]1c1ccc(O)cc1,1.65
15,COCCCNC(=O)[C@@]1(CCS(=O)(=O)c2ccccc2)N=C(c2ccc(OCCCO)cc2)O[C@H]1c1ccccc1N=[N+]=[N-],1.72
16,COc1ccc([Si](C)(C)[C@@H]2[C@@H](CCn3cc(CCO)nn3)O[C@]3(C(=O)N(Cc4cccc(N5C(=O)c6cccc7cccc5c67)c4)c4ccccc43)[C@H]2C)cc1,2.08
17,O=C1OCCC/C=C\[C@H]2OC34C=CCN(c5ccc6ccccc6c5)C(=O)[C@H]3N(CCCCCO)C(=O)[C@@H]4C12 (stereo partly drawn),-0.0295
18,CN1C(=O)C2C=CC(C(O)c3ccccc3)N(N3CCCCC3)C2C1=O (stereo not drawn),-0.689

row,Compound,composite z-score
1,C=C(C(=O)CC[C@H](OC(C)=O)c1ccccc1OCCO)C(C)C,2.19
2,C=C(CCCC)C(=O)CC[C@@H](OC(C)=O)c1ccc(CO)o1,1.95
3,CC(C)(C)OC(=O)CC[C@]1(C(=O)NCCN2CCOCC2)COC(c2ccc(OCCCO)cc2)=N1,0.998
4,C=CCOC(=O)[C@H]1[C@@H]2C(=O)O[C@@H](c3ccccc3)[C@@H](c3ccccc3)N2[C@@H](c2ccc(OCCOC(=O)[C@H]3C[C@H]4C(=O)N[C@@H](CCCCN(C)C)C(=O)N4[C@H]3c3cccc(OCCO)c3)cc2)[C@]12C(=O)Nc1ccc(I)cc12,2.27
5,[N-]=[N+]=Nc1ccccc1C[C@]1(C(=O)NCc2ccccc2)N=C(c2ccc(OCCCO)cc2)O[C@H]1c1ccccc1N=[N+]=[N-],-0.4
6,CCOC(=O)C1=CC[C@@H](c2ccccc2)N(S(=O)(=O)c2ccc(C)cc2)[C@H]1c1ccc(CC)cc1,-0.737
7,COCC(=C=CC[C@H](O)c1ccccc1OCCO)CCO,1.09
8,COc1ccc(C(=O)Nc2ccc(CN3C(=O)[C@]4(O[C@H](CC(=O)N5CCC[C@H]5CO)[C@@H]([Si](C)(C)c5ccc(OC)cc5)[C@@H]4C)c4ccccc43)cc2)cc1,2.05
9,C=C(C)[C@@H]1CC=C(C(O)C2C=CC3C(=O)NC(=O)C3N2Nc2ccc(Cl)cc2Cl)CC1 (stereo partly drawn),0.393
10,O=C1O[C@@H](c2ccccc2)[C@@H](c2ccccc2)N2[C@@H](c3ccc(OCCO)cc3)[C@]3(C(=O)Nc4ccc(C#CCCO)cc43)[C@@H](C(=O)NC[C@H](O)c3ccccc3)[C@H]12,1.88
11,O=C1[C@H]2C=C(Br)[C@H](C[C@@H]2OCCCCCCO)[C@@]12CO2,0.129
12,C=CCNC(=O)[C@@H]1[C@H]2C(=O)O[C@H](c3ccccc3)[C@H](c3ccccc3)N2[C@H](c2ccc(OCCO)cc2)[C@@]12C(=O)N(C(=O)OCCOC)c1ccc(C#CCNC(N)=O)cc12,1.56
13,O=C1NC(=O)C2C1C=CC(C(O)c1ccc(I)cc1)N2Nc1ccccn1 (stereo not drawn),-0.0484
14,COc1cc2c(cc1OC)CN(C(=O)[C@H]1[C@@H]3C(=O)O[C@@H](c4ccccc4)[C@@H](c4ccccc4)N3[C@@H](c3ccccc3OCCO)[C@]13C(=O)Nc1ccc(C#CCCO)cc13)CC2,1.75
15,C=CCC(OC(C)=O)[C@@H]1[C@@H](N(Cc2ccc(-c3cccc(C(F)(F)F)c3)o2)C(=O)c2cccc3ccccc23)c2cc(OCCCO)ccc2N1C(=O)Cc1ccc2ccccc2c1 (stereo partly drawn),0.248
16,C=CCN1C(=O)[C@]2(O[C@H](CCO)[C@@H]([Si](C)(C)c3ccc(OC)cc3)[C@@H]2C)c2cc(N(C=O)c3ccccc3)ccc21,0.572
17,COC(=O)c1c2oc(c1C(=O)OC)C(=O)NC1(CCCCC1)c1cn(nn1)C[C@H](Cc1ccccc1)NC(=O)N[C@H](CO)CC2,1.32
18,CCN(CC)c1ccc(N2CC=CC34O[C@@H]5C=CCOC(=O)[C@@H]5[C@H]3C(=O)N(CCCCCCO)[C@@H]4C2=O)cc1 (stereo partly drawn),-0.326
